Inconclusive results are not listed. Active and inactive are the calls of the source. Rule for the calls, unless noted: active = hit-call score of the fitted dose curve at least 0.9, where 1 is the maximum; inconclusive = response in the unintended direction; inactive = score below 0.9.
Columns and labels:
[1] = ATG_TCF_b_cat_CIS: Attagene CIS-FACTORIAL HepG2 Assay for human T-Cell-Factor with beta-catenin (TCF/b-cat) (AID 2282965; active = hit-call score of the fitted dose curve at least 0.9, where 1 is the maximum; inactive = score below 0.9); conditions: HepG2 TCF/beta-catenin cis-reporter transcription, actives raise or lower the signal
How it was run: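 In this cis-format system, transfected HepG2 cells report endogenous transcription factor activity. Readout after 24 h exposure is reporter transcript abundance from RT-PCR and capillary electrophoresis, analysed for gain or loss of signal versus DMSO.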

[2] = ATG_TAL_CIS: Attagene CIS-FACTORIAL HepG2 Assay for human TAL Basal Promoter (AID 2282966; active = hit-call score of the fitted dose curve at least 0.9, where 1 is the maximum; inactive = score below 0.9;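 note: background control endpoint measuring basal TAL promoter reporter mRNA not a specific factor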); conditions: HepG2 Attagene cis-factorial TAL promoter reporter; actives raise or lower the signal
How it was run: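 After 24 hours of chemical exposure, transfected HepG2 cells yielded RNA that was converted to 6-FAM-labelled, HpaI-digested reporter fragments for capillary electrophoresis. Values derive from bidirectional fitting against DMSO controls.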

[3] = ATG_TGFb_CIS: Attagene CIS-FACTORIAL HepG2 Assay for human Transforming Growth Factor (TGF) (AID 2282967; active = hit-call score of the fitted dose curve at least 0.9, where 1 is the maximum; inactive = score below 0.9); conditions: HepG2 Attagene CIS TGFb reporter, mRNA transcription; actives raise or lower the signal
How it was run: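 Transient MRTU transfection of HepG2 (FuGene 6). Dose 24 h. TriZol RNA, oligo(dT) RT, PCR, 6-FAM primer extension, HpaI cut, CE. Bidirectional fit, DMSO = baseline.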

[4] = ATG_VDRE_CIS: Attagene CIS-FACTORIAL HepG2 Assay for human Vitamin D Receptor Element (VDRE) (AID 2282968; active = hit-call score of the fitted dose curve at least 0.9, where 1 is the maximum; inactive = score below 0.9); conditions: HepG2 VDRE cis-reporter transcription, actives raise or lower the signal
How it was run: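 Transfected HepG2 reporter cells, chemical treatment 24 h. RNA isolated, cDNA amplified with reporter-specific primers, products analysed by capillary electrophoresis. Endpoint fitted in both directions versus DMSO.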

[5] = target: Nuclear receptor subfamily 1 group I member 3 (Homo sapiens) (UniProt Q14994); assay: ATG_CAR_TRANS: Attagene TRANS-FACTORIAL HepG2 Assay for human Constitutive Androstane Receptor (CAR) (AID 2282969); conditions: HepG2 Attagene TRANS-FACTORIAL CAR reporter;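 note: activators raise reporter mRNA above DMSO so AC50 marks induction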
How it was run: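 Steps: transient transfection of HepG2 with multiple GAL4-UAS reporter units; 24 h compound incubation; RNA isolation, RT-PCR, 6-FAM primer extension, HpaI digest; capillary electrophoresis. Gain-of-signal relative to DMSO negative control.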

[6] = target: X-box-binding protein 1 (Homo sapiens) (UniProt P17861); assay: ATG_Xbp1_CIS: Attagene CIS-FACTORIAL HepG2 Assay for human X-box Binding Protein 1 (XBP1) (AID 2282972; active = hit-call score of the fitted dose curve at least 0.9, where 1 is the maximum; inactive = score below 0.9); conditions: HepG2 XBP1 cis-element reporter, Attagene multiplex; actives raise or lower the signal
How it was run: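 Multiplexed cis-reporter readout in transfected HepG2 liver cells. Exposure lasted 24 hours. Activity in either direction was fitted against DMSO as negative control and baseline.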

[7] = ATG_GAL4_TRANS: Attagene TRANS-FACTORIAL HepG2 Assay for GAL4 (Internal Marker) (AID 2282976); conditions: HepG2 Attagene TRANS GAL4 internal marker reporter
How it was run: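 First, HepG2 cells were transfected with reporter units under GAL4-UAS control. Next, they were treated with chemical for 24 h. Finally, RNA was reverse-transcribed, PCR-amplified, FAM-labelled and resolved by capillary electrophoresis, with induction scored against DMSO.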

[8] = target: Hepatocyte nuclear factor 4-alpha (Homo sapiens) (UniProt P41235); assay: ATG_HNF4a_TRANS: Attagene TRANS-FACTORIAL HepG2 Assay for human Hepatocyte Nuclear Factor 4 alpha (HNF4a) (AID 2282982); conditions: HepG2 HNF4a transactivation reporter, mRNA readout
How it was run: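 Using HepG2 liver cells transfected with GAL4-UAS reporter units, chemical-induced mRNA increases were assessed after 24 hours. Fluorescent RT-PCR fragments were separated by capillary electrophoresis and compared with DMSO negative controls.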

[9] = ATG_M_32_TRANS: Attagene TRANS-FACTORIAL HepG2 Assay for M32 Transcription Factor (Internal Marker) (AID 2282984); conditions: HepG2 Attagene TRANS M32 internal marker reporter;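 note: transcript level of a background control reporter unit measured by RT-PCR and capillary electrophoresis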
How it was run: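 Fluorescence-detected mRNA induction, HepG2 liver cells, 24 h after dosing. Multiple GAL4-UAS reporter units introduced by transient transfection; background-control endpoint analysed for gain of signal against DMSO.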

[10] = target: Transcriptional activator Myb (Homo sapiens) (UniProt P10242); assay: ATG_Myb_CIS: Attagene CIS-FACTORIAL HepG2 Assay for human Myeloblastosis (Myb) Proto-Oncogene Transcription Factor (AID 2282986; active = hit-call score of the fitted dose curve at least 0.9, where 1 is the maximum; inactive = score below 0.9); conditions: HepG2 Attagene CIS-FACTORIAL Myb reporter transcription; actives raise or lower the signal
How it was run: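 Reporter mRNA is quantified by RT-PCR and capillary electrophoresis 24 h after dosing HepG2 cells transfected with cis-regulated reporter units, which track endogenous transcription factor activity. Gain and loss of signal are fitted versus DMSO baseline.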

[11] = target: Estrogen receptor (Homo sapiens) (UniProt P03372); assay: ATG_ERa_TRANS: Attagene TRANS-FACTORIAL HepG2 Assay for human Estrogen Receptor alpha (ERa) (AID 2282970); conditions: HepG2 Attagene TRANS ERa GAL4 reporter, mRNA
How it was run: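 Liver-derived HepG2 cells expressing chimeric nuclear receptor-Gal4 proteins from transient transfection were exposed for 24 hours. Gain of reporter mRNA signal versus DMSO, read by capillary electrophoresis of FAM-labelled PCR products, was recorded.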

[12] = target: Steroid hormone receptor ERR1 (Homo sapiens) (UniProt P11474); assay: ATG_ERRa_TRANS: Attagene TRANS-FACTORIAL HepG2 Assay for human Estrogen-Related Receptor alpha (ERRa) (AID 2282971); conditions: HepG2 Attagene TRANS reporter, ERRa transactivation
How it was run: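 Reporter transcript induction was quantified by RT-PCR and capillary electrophoresis of FAM-labelled, HpaI-cut products after 24 h treatment of HepG2 cells carrying transiently transfected GAL4-UAS reporter units and an exogenous ERRa-Gal4 fusion; activity scored as increase over DMSO.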

[13] = ATG_M_19_TRANS: Attagene TRANS-FACTORIAL HepG2 Assay for M19 Transcription Factor (Internal Marker) (AID 2282974); conditions: HepG2 Attagene TRANS-FACTORIAL M19 internal marker reporter
How it was run: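 Background-control readout: after 24 h chemical exposure of transfected HepG2 carrying GAL4-driven reporter units, RNA was reverse-transcribed, amplified, fluorescently labeled and sized by capillary electrophoresis; gain-of-signal fit against DMSO.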

[14] = target: Glucocorticoid receptor (Homo sapiens) (UniProt P04150); assay: ATG_GR_TRANS: Attagene TRANS-FACTORIAL HepG2 Assay for human Glucocorticoid Receptor (GR) (AID 2282978); conditions: HepG2 Attagene TRANS GR reporter, mRNA transcription;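 note: activators score as hits since higher reporter transcript over DMSO is fitted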
How it was run: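 Readout is reporter transcript from a chimeric GR-Gal4 acting on GAL4-UAS in transfected human HepG2 liver cells after 24 h exposure, quantified by RT-PCR and capillary electrophoresis. Activation fitted upward against DMSO.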

[15] = target: Oxysterols receptor LXR-alpha (Homo sapiens) (UniProt Q13133); assay: ATG_LXRa_TRANS: Attagene TRANS-FACTORIAL HepG2 Assay for human Liver X Receptor alpha (LXRa) (AID 2282980); conditions: HepG2 Attagene TRANS reporter, LXRa transactivation
How it was run: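 Transfect HepG2 with GAL4-UAS multiplex reporter constructs (TRANS format, chimeric receptor-GAL4); treat 24 h; extract RNA, reverse-transcribe, PCR-amplify, FAM-label, HpaI-digest; resolve fragments by capillary electrophoresis. Upward response vs DMSO.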

[16] = ATG_M_06_TRANS: Attagene TRANS-FACTORIAL HepG2 Assay for M06 Transcription Factor (Internal Marker) (AID 2282983); conditions: HepG2 Attagene TRANS M06 internal marker reporter;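 note: reporter transcript level by RT-PCR then capillary electrophoresis fluorescence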
How it was run: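 Background control endpoint: reporter mRNA from transiently transfected HepG2 after 24 h dosing, detected by RT-PCR with capillary electrophoresis fluorescence. Analysed for gain versus DMSO.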

[17] = target: Estrogen-related receptor gamma (Homo sapiens) (UniProt P62508); assay: ATG_ERRg_TRANS: Attagene TRANS-FACTORIAL HepG2 Assay for human Estrogen-Related Receptor gamma (ERRg) (AID 2282977); conditions: HepG2 Attagene TRANS reporter, ERRg transactivation;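 note: hits increase reporter signal over DMSO so potencies reflect activators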
How it was run: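 Readout: fluorescent reporter-mRNA fragments resolved by capillary electrophoresis after RT-PCR and HpaI cut. Cells: transiently transfected HepG2 carrying GAL4-UAS reporters driven by exogenous NR-Gal4 chimeras, dosed 24 h. Activity fitted upward relative to DMSO baseline.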

[18] = target: Bile acid receptor (Homo sapiens) (UniProt Q96RI1); assay: ATG_FXR_TRANS: Attagene TRANS-FACTORIAL HepG2 Assay for Farnesoid X Receptor (FXR) (AID 2282979); conditions: HepG2 Attagene TRANS FXR-GAL4 reporter transcription;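 note: hits raise reporter mRNA above DMSO so AC50 marks FXR activation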
How it was run: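 Transient transfection of HepG2 with multiplexed GAL4-UAS reporter units; exogenous FXR-GAL4 chimera. Dose 24 h → TriZol RNA → oligo(dT) RT → PCR, 6-FAM primer extension, HpaI cut → CE. Gain vs DMSO.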

[19] = target: Oxysterols receptor LXR-beta (Homo sapiens) (UniProt P55055); assay: ATG_LXRb_TRANS: Attagene TRANS-FACTORIAL HepG2 Assay for human Liver X Receptor beta (LXRb) (AID 2282981); conditions: HepG2 Attagene TRANS GAL4-LXRb reporter, mRNA
How it was run: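 Liver-derived HepG2 cells transfected with Gal4-responsive reporters were dosed for 24 h. Activation was scored as rise in reporter mRNA, by RT-PCR and capillary electrophoresis, above DMSO baseline.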

[20] = target: Nuclear receptor subfamily 4 group A member 2 (Homo sapiens) (UniProt P43354); assay: ATG_NURR1_TRANS: Attagene TRANS-FACTORIAL HepG2 Assay for human Nuclear Receptor Related Protein 1 (NURR1) (AID 2282985); conditions: HepG2 Attagene TRANS reporter, mRNA readout
How it was run: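 Chimeric NR-Gal4 proteins were expressed in human HepG2 cells bearing GAL4-UAS reporter units, and induced reporter mRNA was quantified 24 h post-dosing by RT-PCR and capillary electrophoresis.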

Measured: outcome

Chain of Bile acid receptor (Homo sapiens) (Q96RI1 whole entry, looked up, the tested form may be a part): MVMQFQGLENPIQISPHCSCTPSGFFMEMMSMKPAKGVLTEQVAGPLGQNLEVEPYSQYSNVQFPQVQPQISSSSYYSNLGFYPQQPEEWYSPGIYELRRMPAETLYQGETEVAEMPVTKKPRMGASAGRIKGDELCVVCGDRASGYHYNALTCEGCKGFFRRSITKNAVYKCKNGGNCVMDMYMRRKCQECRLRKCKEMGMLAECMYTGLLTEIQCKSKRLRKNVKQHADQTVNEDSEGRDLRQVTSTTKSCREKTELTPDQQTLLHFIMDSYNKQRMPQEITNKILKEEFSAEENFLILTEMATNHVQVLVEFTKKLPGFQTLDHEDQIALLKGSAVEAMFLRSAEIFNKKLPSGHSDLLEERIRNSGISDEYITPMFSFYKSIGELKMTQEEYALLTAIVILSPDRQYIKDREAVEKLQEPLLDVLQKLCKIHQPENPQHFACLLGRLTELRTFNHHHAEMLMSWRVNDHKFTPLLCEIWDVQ
Chain of Estrogen receptor (Homo sapiens) (P03372 whole entry, looked up, the tested form may be a part): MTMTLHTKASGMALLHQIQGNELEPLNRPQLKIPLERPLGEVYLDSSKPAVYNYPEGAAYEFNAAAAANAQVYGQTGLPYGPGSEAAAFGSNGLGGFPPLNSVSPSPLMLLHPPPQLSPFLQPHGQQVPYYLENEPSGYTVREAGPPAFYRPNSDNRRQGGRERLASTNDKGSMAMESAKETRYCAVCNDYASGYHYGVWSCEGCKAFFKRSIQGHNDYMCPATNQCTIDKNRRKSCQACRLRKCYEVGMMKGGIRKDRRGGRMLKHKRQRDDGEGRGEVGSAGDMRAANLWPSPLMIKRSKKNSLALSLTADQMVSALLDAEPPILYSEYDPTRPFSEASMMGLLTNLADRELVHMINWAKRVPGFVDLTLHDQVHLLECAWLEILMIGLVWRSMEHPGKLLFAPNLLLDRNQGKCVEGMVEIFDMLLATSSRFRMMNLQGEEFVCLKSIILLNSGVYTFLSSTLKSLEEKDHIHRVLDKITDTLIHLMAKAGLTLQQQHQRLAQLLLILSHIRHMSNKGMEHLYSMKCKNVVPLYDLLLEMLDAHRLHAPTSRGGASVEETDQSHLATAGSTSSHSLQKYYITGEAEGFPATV
Chain of Steroid hormone receptor ERR1 (Homo sapiens) (P11474 whole entry, looked up, the tested form may be a part): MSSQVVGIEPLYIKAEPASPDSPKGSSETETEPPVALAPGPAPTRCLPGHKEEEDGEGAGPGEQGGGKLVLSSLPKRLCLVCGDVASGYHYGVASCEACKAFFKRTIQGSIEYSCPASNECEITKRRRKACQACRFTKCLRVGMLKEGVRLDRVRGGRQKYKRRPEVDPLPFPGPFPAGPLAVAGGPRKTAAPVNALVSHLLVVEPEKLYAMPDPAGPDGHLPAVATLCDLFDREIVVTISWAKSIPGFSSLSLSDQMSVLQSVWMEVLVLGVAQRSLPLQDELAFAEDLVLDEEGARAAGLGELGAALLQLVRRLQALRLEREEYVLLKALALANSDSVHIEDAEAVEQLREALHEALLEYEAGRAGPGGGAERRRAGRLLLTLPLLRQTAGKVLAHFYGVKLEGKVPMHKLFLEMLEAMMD
Chain of Oxysterols receptor LXR-alpha (Homo sapiens) (Q13133 whole entry, looked up, the tested form may be a part): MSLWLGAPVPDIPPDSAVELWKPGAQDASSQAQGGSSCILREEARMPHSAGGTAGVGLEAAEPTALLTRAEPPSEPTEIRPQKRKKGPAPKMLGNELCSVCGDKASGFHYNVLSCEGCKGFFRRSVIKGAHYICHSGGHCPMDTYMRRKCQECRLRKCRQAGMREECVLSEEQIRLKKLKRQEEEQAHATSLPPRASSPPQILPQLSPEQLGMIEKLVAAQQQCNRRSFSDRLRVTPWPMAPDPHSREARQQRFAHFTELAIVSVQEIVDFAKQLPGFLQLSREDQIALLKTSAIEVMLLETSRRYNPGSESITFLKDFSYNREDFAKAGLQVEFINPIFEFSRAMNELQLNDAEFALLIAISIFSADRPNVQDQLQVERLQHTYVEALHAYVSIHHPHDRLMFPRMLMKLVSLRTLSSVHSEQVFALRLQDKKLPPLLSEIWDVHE
Chain of Nuclear receptor subfamily 1 group I member 3 (Homo sapiens) (Q14994 whole entry, looked up, the tested form may be a part): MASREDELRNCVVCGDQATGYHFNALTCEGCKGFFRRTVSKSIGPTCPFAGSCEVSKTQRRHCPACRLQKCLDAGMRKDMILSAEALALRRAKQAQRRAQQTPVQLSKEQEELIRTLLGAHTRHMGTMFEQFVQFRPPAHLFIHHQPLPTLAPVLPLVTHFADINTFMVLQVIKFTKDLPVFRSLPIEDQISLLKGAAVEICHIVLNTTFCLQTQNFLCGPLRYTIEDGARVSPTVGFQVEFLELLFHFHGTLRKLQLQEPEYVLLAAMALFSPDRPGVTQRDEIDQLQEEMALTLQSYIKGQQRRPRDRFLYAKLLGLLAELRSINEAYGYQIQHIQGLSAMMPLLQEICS
Chain of Glucocorticoid receptor (Homo sapiens) (P04150 whole entry, looked up, the tested form may be a part): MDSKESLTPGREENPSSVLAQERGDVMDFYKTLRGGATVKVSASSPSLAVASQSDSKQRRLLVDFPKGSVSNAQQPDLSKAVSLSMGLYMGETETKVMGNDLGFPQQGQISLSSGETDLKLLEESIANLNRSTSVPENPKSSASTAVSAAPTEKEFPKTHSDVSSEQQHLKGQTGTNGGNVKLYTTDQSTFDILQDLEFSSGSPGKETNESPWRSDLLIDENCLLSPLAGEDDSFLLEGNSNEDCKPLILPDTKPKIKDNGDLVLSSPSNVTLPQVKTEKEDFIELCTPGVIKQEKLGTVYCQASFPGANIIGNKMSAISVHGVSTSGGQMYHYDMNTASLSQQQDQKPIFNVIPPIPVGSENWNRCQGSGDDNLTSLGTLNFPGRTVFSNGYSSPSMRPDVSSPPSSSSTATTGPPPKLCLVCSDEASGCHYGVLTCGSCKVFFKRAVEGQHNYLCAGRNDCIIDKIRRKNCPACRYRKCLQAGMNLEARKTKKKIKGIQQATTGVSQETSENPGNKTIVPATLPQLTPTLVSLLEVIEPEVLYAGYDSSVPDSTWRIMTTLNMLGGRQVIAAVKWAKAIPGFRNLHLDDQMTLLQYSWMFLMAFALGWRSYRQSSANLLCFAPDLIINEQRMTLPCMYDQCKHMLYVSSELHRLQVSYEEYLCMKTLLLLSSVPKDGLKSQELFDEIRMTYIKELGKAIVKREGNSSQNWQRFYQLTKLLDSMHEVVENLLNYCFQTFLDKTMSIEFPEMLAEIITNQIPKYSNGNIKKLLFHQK
Chain of Nuclear receptor subfamily 4 group A member 2 (Homo sapiens) (P43354 whole entry, looked up, the tested form may be a part): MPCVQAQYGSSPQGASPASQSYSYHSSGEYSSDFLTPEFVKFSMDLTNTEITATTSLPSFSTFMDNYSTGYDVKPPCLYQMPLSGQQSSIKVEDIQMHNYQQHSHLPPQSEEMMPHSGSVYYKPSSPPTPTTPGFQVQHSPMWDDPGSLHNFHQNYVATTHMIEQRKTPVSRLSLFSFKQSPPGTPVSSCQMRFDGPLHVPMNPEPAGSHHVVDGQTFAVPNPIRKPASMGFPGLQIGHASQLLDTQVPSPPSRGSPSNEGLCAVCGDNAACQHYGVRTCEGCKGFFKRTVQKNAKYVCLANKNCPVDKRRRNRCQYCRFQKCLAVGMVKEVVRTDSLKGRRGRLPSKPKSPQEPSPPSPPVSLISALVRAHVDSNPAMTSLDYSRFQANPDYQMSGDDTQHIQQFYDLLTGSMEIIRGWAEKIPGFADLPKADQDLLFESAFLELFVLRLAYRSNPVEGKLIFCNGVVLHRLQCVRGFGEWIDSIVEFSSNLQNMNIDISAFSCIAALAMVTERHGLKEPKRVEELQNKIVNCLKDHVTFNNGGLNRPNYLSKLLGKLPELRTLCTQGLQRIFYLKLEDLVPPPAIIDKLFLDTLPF
Chain of X-box-binding protein 1 (Homo sapiens) (P17861 whole entry, looked up): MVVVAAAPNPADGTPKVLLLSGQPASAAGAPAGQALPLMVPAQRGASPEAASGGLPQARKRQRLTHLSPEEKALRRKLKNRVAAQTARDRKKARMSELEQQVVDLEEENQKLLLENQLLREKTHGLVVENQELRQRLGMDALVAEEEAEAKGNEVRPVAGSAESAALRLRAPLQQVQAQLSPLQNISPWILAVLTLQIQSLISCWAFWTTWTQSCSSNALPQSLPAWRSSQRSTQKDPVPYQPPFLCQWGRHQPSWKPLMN
Chain of Transcriptional activator Myb (Homo sapiens) (P10242 whole entry, looked up): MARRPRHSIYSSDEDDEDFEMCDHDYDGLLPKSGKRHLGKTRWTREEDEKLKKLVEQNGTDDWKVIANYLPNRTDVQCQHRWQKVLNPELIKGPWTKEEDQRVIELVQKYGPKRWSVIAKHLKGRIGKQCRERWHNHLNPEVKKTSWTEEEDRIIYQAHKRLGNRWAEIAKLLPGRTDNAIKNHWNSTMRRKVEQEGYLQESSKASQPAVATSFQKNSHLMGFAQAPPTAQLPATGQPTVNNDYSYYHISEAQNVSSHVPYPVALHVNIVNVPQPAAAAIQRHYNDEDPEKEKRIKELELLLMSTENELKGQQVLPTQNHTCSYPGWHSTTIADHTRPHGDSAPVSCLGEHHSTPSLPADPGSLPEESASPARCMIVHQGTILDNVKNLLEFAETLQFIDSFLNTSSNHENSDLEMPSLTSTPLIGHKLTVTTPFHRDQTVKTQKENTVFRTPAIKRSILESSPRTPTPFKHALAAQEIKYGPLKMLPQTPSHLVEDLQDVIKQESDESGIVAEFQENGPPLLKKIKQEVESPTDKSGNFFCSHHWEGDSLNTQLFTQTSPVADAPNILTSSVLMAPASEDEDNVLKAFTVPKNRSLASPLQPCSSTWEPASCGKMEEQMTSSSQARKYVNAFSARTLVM

CC(O)CNCC(C)O (stereo unspecified)
inactive: [1] | [2] | [3] | [4] | [5] | [6] | [7] | [8] | [9] | [10]

C=C(C)C(=O)OCCC(C)OC(=O)C(=C)C (stereo unspecified)
inactive: [1] | [2] | [3] | [4] | [11] | [12] | [6] | [13] | [14] | [8] | [9] | [10]

COc1ccc(OC)cc1
inactive: [1] | [2] | [3] | [4] | [5] | [12] | [6] | [7] | [14] | [15] | [8] | [16] | [10]

CC(C)OB(OC(C)C)OC(C)C
inactive: [1] | [2] | [3] | [4] | [5] | [13] | [7] | [17] | [14] | [18] | [19] | [8] | [9] | [20] | [10]

O=C1OCc2ccccc21
inactive: [1] | [2] | [3] | [4] | [5] | [6] | [13] | [14] | [18] | [8] | [9] | [10]

CCCCN(CCCC)CCCCCCN(CCCC)CCCC
inactive: [1] | [2] | [3] | [4] | [5] | [6] | [13] | [15] | [19] | [9] | [10]

CCCCCCC(O)CCOC(C)=O (stereo unspecified)
inactive: [1] | [2] | [3] | [4] | [11] | [12] | [6] | [7] | [18] | [15] | [8] | [10]

CCOC(=O)COC(=O)c1ccccc1C(=O)OCC
inactive: [1] | [2] | [3] | [4] | [5] | [11] | [6] | [8] | [16] | [10]

Nc1cc([N+](=O)[O-])ccc1C(=O)O
inactive: [1] | [2] | [3] | [4] | [5] | [6] | [13] | [15] | [19] | [8] | [10]

CC(C)CCOC(=O)CC(C)C
inactive: [1] | [2] | [3] | [4] | [5] | [11] | [13] | [7] | [14] | [18] | [15] | [19] | [8] | [9] | [20] | [10]

CC(C)(C)c1cc(CCC(=O)OCCSCCOC(=O)CCc2cc(C(C)(C)C)c(O)c(C(C)(C)C)c2)cc(C(C)(C)C)c1O
inactive: [1] | [2] | [3] | [4] | [5] | [12] | [6] | [13] | [14] | [15] | [8] | [9] | [20] | [10]
